# Data: PubChem BioAssay
# Active and inactive are the calls of the source. Unless noted, the rule behind the calls is not given here.
# How the values were obtained:
# [1] = system: Wnt5a (protein binding on small-molecule microarray); test: Wnt5a binders on small-molecule microarray, primary screen, biophysical, 635/667 nm fluorescence (AID 1142); conditions: 635 nm fluorescence, higher = more signal;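 note: fluorescence read at 667 nm with signal to noise per printed feature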
# [2] = cell viability in Huh7 cells, primary screen, cytotoxicity control for HCV replication inhibitor project, CellTiter-Glo luminescence, basal, 48 h (AID 1143); conditions: Huh7 HCV replicon, higher = more signal, called active from +8 up or from −8 down;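 note: Huh7 hepatoma cells carrying a hepatitis C replication reporter with no stimulus; test concentration not given here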
# [3] = P. aeruginosa biofilm formation inhibitors, primary screen, PAO1 strain, BacTiter-Glo luminescence, LB-PBS (AID 1144); conditions: 12 h, higher = more signal
# [4] = CREB reporter modulators without forskolin, primary screen, cell-based, PC12, CRE-LacZ reporter, unstimulated (AID 1145); conditions: no forskolin, luminescence, 4.5 h, higher = more signal, called active from +8 up or from −8 down
# [5] = CREB reporter modulators under forskolin, primary screen, cell-based, PC12, CRE-LacZ reporter, forskolin-stimulated (AID 1146); conditions: luminescence, 4.5 h, higher = more signal, called active from +8 up or from −8 down;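 note: PC12 cells with 6xCRE LacZ reporter stimulated by forskolin 10 µM; beta-galactosidase reporter signal reflecting CREB driven transcription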
# [6] = molecular target: Streptavidin (Streptomyces avidinii) (UniProt P22629); test: streptavidin binders on small-molecule microarray, primary screen, artefact control for SMM compound annotation, biophysical, 635/667 nm fluorescence (AID 1147); conditions: streptavidin binding, higher = more signal;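 note: signal reflects streptavidin binding to arrayed compounds as a control protein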
# [7] = small-molecule binders of probe aInhba, primary screen, biochemical, small-molecule microarray, 635/667 nm fluorescence (AID 1148); conditions: higher = more signal;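 note: score merges 667nm spot fluorescence with signal-to-noise for antibody binding to printed compounds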
# Torsin-1A (Homo sapiens) [8] = molecular target: Torsin-1A (Homo sapiens) (UniProt O14656); test: torsin A binders from cell lysate, primary screen, small-molecule microarray, wild-type, 635/667 nm (AID 1149); conditions: COS7 hTOR1A-WT lysate, 635 nm fluorescence, higher = more signal
# Torsin-1A (Homo sapiens) [9] = molecular target: Torsin-1A (Homo sapiens) (UniProt O14656); test: small-molecule binders of mutant TOR1A in lysate, primary screen, cell lysate, small-molecule microarray, COS7 lysate, 635/667 nm fluorescence (AID 1150); conditions: COS7 hTOR1A mutant lysate, 635 nm fluorescence, higher = more signal;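 note: score pools 667 nm emission and signal to noise measuring lysate protein binding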
# [10] = system: Sonic hedgehog protein (Shh); test: small-molecule binders of Shh protein, primary screen, biochemical, small-molecule microarray, 635/667 nm fluorescence (AID 1151); conditions: small-molecule microarray binding, 635 nm fluorescence; higher = more signal;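 note: Shh protein binding to compounds spotted on small-molecule microarray slides; score combines spot fluorescence intensity with signal-to-noise across triplicate slides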
# Chain of Streptavidin (Streptomyces avidinii) (P22629 whole entry, looked up): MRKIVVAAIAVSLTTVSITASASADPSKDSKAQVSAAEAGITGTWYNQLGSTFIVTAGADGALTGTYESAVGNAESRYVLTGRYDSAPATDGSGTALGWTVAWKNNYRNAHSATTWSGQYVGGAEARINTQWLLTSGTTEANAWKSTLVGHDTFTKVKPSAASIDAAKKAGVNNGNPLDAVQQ
# Chain of Torsin-1A (Homo sapiens) (O14656 whole entry, looked up): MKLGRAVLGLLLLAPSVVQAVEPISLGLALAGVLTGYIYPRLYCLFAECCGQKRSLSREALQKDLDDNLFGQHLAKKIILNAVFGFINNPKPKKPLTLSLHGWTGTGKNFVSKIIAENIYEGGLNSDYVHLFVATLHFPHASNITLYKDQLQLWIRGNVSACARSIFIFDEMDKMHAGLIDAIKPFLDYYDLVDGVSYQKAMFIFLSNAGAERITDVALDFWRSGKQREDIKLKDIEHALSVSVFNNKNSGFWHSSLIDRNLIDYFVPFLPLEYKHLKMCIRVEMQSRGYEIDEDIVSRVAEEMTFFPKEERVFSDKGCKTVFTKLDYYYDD
SMILES,composite z-score [1],z-score [2],z-score [3],z-score [4],z-score [5],composite z-score [6],composite z-score [7],composite z-score (Torsin-1A (Homo sapiens) [8]),composite z-score (Torsin-1A (Homo sapiens) [9]),composite z-score [10]
C=C(C)[C@@H]1CC=C(C(O)C2C=CC3C(=O)N(c4ccccc4)C(=O)C3N2Nc2ccccc2)CC1 (stereo not given in full),0.371,0.0984 (inactive),-1.65 (inactive),0.0569 (inactive),-0.0811 (inactive),2.43,0.906,0.476,0.579,0.456
C=CCC(OC(C)=O)[C@@H]1[C@@H](N(Cc2ccc(-c3ccccc3)cc2)C(=O)Cc2ccc(OC)cc2)c2cc(OCCCO)ccc2N1C(=O)Cc1ccc2ccccc2c1 (stereo not given in full),-0.263,-1.45 (inactive),0.294 (inactive),0.745 (inactive),0.358 (inactive),0.192,-0.0221,-0.921,0.616,0.412
C=CCN1C(=O)[C@]2(O[C@H](CCn3cc([C@H](O)c4ccccc4)nn3)[C@@H]([Si](C)(C)c3ccc(OC)cc3)[C@@H]2C)c2ccccc21,-0.336,-3.87 (inactive),-0.151 (inactive),2.23 (inactive),-0.979 (inactive),-0.957,-0.203,-0.704,-0.73,0.238
NC(=O)NCC#Cc1ccc2c(c1)[C@]1(C(=O)N2)[C@H](c2ccc(O)cc2)N2[C@H](c3ccccc3)[C@H](c3ccccc3)OC(=O)[C@H]2[C@@H]1C(=O)O,-0.763,0.0192 (inactive),-0.248 (inactive),0.895 (inactive),-0.226 (inactive),-0.256,-0.299,-1.13,-0.914,-0.453
COc1ccc(C#Cc2ccc3c(c2)[C@]2(C(=O)N3)[C@H](c3ccccc3OCCO)N3[C@H](c4ccccc4)[C@H](c4ccccc4)OC(=O)[C@H]3[C@@H]2C(=O)Nc2nc3ccccc3s2)cc1,0.469,-1.62 (inactive),-0.726 (inactive),-1.28 (inactive),-1.38 (inactive),1.09,1.06,0.0821,0.479,1.52
CCOC(=O)C[C@H]1[C@H](OC(=O)c2ccc(-c3ccccc3)cc2)[C@@H](NC(=O)Cc2ccc(OC)cc2)c2cc(OCCCO)ccc2N1C(=O)c1ccccc1,0.118,-1.02 (inactive),0.338 (inactive),-0.505 (inactive),-0.15 (inactive),-0.0322,-0.0645,-0.36,0.023,0.265
C=C[C@H](C)[C@@H](OC(=O)Nc1ccc(OC)cc1)c1ccc(O)c2ccccc12,0.198,-6 (inactive),-0.899 (inactive),0.804 (inactive),0.819 (inactive),-0.387,-0.206,0.308,0.422,1.36
O=C1O[C@@H](c2ccccc2)[C@@H](c2ccccc2)N2[C@@H](c3ccccc3OCCO)[C@]3(C(=O)Nc4ccc(C#CC5=CCCCC5)cc43)[C@@H](C(=O)N3CCCCCCC3)[C@H]12,2.24,-4.53 (inactive),0.189 (inactive),-0.203 (inactive),0.188 (inactive),3.51,2.23,2.81,2.9,1.22
COCCOC(=O)N1C(=O)[C@@]2(c3cc(C#CCCO)ccc31)[C@H](C(N)=O)[C@H]1C(=O)O[C@H](c3ccccc3)[C@H](c3ccccc3)N1[C@@H]2c1ccc(O)cc1,0.186,0.505 (inactive),0.676 (inactive),-0.602 (inactive),-0.702 (inactive),-0.36,-0.163,-0.192,-0.176,-0.412
CN1C(=O)C2C=CC(C(O)C3CC=CCC3)N(N(c3ccccc3)c3ccccc3)C2C1=O (stereo not given),0.155,0.909 (inactive),0.472 (inactive),0.629 (inactive),0.47 (inactive),0.184,0.027,0.36,-0.368,0.0122
C=CCOC(=O)[C@H]1[C@@H]2C(=O)O[C@@H](c3ccccc3)[C@@H](c3ccccc3)N2[C@@H](c2ccc(OCCOC(=O)[C@H]3C[C@H]4C(=O)N[C@@H](CCCCN(C)C)C(=O)N4[C@H]3c3ccc(O)cc3)cc2)[C@]12C(=O)Nc1ccc(I)cc12,0.0259,-0.264 (inactive),0.549 (inactive),-0.268 (inactive),0.259 (inactive),1.23,0.135,1.94,1.33,1.96
Cc1ccc(S[C@]2(C(=O)NCCCN(C)C)CC(=O)N(Cc3ccccc3C(F)(F)F)[C@@H]2c2ccc(CO)cc2)cc1,-0.197,0.312 (inactive),1.08 (inactive),-0.295 (inactive),0.358 (inactive),-0.0283,-0.0791,-0.544,0.801,-0.548
CCCCCCc1nc(-c2cc(C)c(OC)c(C)c2)cc2c1[Si](C(C)C)(C(C)C)OC2,-0.227,-2.72 (inactive),-0.661 (inactive),-0.0989 (inactive),0.0738 (inactive),0.0643,0.131,-0.646,-0.384,0.985
COC(=O)[C@@]1(Cc2ccc(OC)cc2)[C@H]2c3cc(C(=O)N(C)C)n(Cc4ccccn4)c3C[C@H]2CN1C(=O)c1ccccc1,0.164,-1.17 (inactive),0.691 (inactive),1.16 (inactive),0.97 (inactive),2.57,0.322,0.192,1.59,-0.403
C=CC1(C(=O)OC)CC=C(C(=O)OC)CC1 (stereo not given),0.181,-1.3 (inactive),0.132 (inactive),0.332 (inactive),0.0857 (inactive),0.596,-0.154,0.226,0.823,0.434
CC[C@@H]1C=C(C(=O)O)[C@H](c2ccc(Br)cc2)N1S(=O)(=O)c1ccc(C)cc1,-0.13,-0.141 (inactive),0.598 (inactive),0.0798 (inactive),0.472 (inactive),0.791,0.222,0.297,0.233,0.248
C=C[C@@H](COC(=O)OC(C)(C)C)N(Cc1ccc(OC)cc1)S(=O)(=O)c1ccc(Br)cc1,0.0249,-1.75 (inactive),0.551 (inactive),3.04 (inactive),1.88 (inactive),0.603,-0.0332,0.604,0.299,1.57
O=C(NCCN1CCOCC1)C1N=C(c2ccc(OCCCO)cc2)N(c2ccccc2)O1 (stereo not given),0.889,0.213 (inactive),1.27 (inactive),1.78 (inactive),0.552 (inactive),0.284,0.0219,1.86,2.3,1.42
CC(=O)NCCCC[C@@H]1NC(=O)[C@H]2C[C@@H](C(=O)NCCCCCCNC(=O)CS)[C@@H](c3ccc(O)cc3)N2C1=O,0.151,-0.133 (inactive),-0.619 (inactive),-0.528 (inactive),0.14 (inactive),-1.22,0.0074,0.365,2.14,1.22
